Screens deposited in PubChem by National Center for Advancing Translational Sciences (NCATS).
HTT ATP protect = protects HTT-Q103 PC12 cells, measured by ATP; 0.14% of 230,000 active; PC12 HTT-Q103 induced, cytoprotection, ATP luminescence, 40 h; AID 1471; Potency, µM (series often up to 56.4 µM), inactives show cytoprotection (ATP increase), actives largely listed as activators; also: potency is read from the fitted curve at half-maximal effect; % of control where 0% means no effect; nearly all actives have a fitted effect of over 45% in size
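Stable PC12 Q103-GFP cells in serum-supplemented, phenol red-free DMEM; induction by tebufenozide at 100 nM final; compound dose series; cell viability quantified luminescently from ATP.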
HTT aggregate = reduces HttQ103-GFP aggregates in PC12 cells | PC12 HttQ103-GFP aggregates, Acumen cytometry, 40 h | Potency, µM (titrated, usually from 46.1 µM), for inactives: top-dose activity change, negative = inhibition, usual class: inhibitors | 1.1% of 220,000 active | AID 1688; also: potency is read from the fitted curve at half-maximal effect; % is scaled to controls: 0 for no effect and ±100 for the full control effect; nearly all actives have a fitted effect of over 60% in size
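Ecdysone-promoter PC12 model expressing HTT exon 1 Q103 fused to GFP, induced by tebufenozide at 100 nM final. Compounds titrated; aggregates sized 1–25 µm scored on a 488 nm laser cytometer.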
RGS12 GoLoco inh = inhibitors of human Gai1-RGS12 GoLoco interaction (red fluorophore). P63096. Gai1:RGS12 GoLoco peptide FP, rhodamine, 10 min. Potency, µM (titrated, usually from 61.6 µM), for inactives: at the highest dose activity, negative = inhibition, most hits filed as inhibitors. 0.44% of 230,000 active; active = well fitted inhibition curve with a large enough effect, not every such curve was filed as active; inactive = no such curve, though single readings can be large or run the other way; also: potency is read from the fitted curve at half-maximal effect; % is scaled to controls: 0 for no effect and ±100 for the full control effect; nearly all actives have a fitted effect of over 30% in size
PNC assembly inh = inhibitors of perinucleolar compartment assembly. PC3M PTB-GFP, PNC prevalence imaging, 16 h; active compounds read low. activity change (PNC), negative = inhibition, % at 10 µM. 3.1% of 140,000 active;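 active = readout at or below -70, meaning at least 70% loss of cells showing the perinucleolar compartment, a nuclear body marking cancer cells; inconclusive = readout between -30 and a set limit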;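 also: plate controls were DMSO wells for no effect and camptothecin positive control wells for full effect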
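Read-out is percentage of cells bearing a perinucleolar compartment, from automated 20x imaging of fixed, Hoechst-stained PC3M PTB-GFP cells. Cells were seeded 4 h, then exposed 16 h to compound (23 nl of library stock) in duplicate plates.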
ALDH1A1 inh = inhibitors of human aldehyde dehydrogenase 1A1; P00352; Purified ALDH1A1, NADH fluorescence, propionaldehyde substrate; Potency, µM (highest dose often 75.3 µM), for inactives: at the highest dose activity, negative = inhibition, hits mostly inhibitors; 7.3% of 220,000 active; AID 1030; active = well fitted inhibition curve with a large enough effect, not every such curve was filed as active; inconclusive = small, poorly fitted or top-dose-only effect, or another doubt; inactive = no such curve, though single readings can be large or run the other way;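 also: potency is read from the fitted curve at half-maximal effect; plate controls were no enzyme wells and a reference inhibitor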
Target sequence (P00352 whole entry, looked up): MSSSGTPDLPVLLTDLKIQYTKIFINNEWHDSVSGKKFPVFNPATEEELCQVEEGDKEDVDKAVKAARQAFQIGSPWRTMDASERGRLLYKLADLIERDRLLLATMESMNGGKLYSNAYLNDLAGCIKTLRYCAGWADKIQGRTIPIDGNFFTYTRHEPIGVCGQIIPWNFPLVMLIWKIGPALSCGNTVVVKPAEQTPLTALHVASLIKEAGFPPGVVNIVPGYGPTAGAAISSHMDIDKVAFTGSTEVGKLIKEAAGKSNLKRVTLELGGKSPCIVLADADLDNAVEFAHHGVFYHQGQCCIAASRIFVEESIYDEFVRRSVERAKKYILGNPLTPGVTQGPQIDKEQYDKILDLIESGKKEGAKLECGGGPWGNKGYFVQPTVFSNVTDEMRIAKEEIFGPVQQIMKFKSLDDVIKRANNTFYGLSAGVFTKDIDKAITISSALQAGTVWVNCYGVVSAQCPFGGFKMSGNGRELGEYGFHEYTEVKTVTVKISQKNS
HPGD block = HPGD (human) dehydrogenase inhibition; P15428; purified HPGD, NADH fluorescence kinetic, PGE2 substrate; Potency, µM, for inactives: top-dose activity change, negative = inhibition, usual class: inhibitors; 4.3% of 150,000 active; active = well fitted inhibition curve with a large enough effect, not every such curve was filed as active; inconclusive = small, poorly fitted or top-dose-only effect, or another doubt; inactive = no such curve, though single readings can be large or run the other way; also: potency is read from the fitted curve at half-maximal effect; % is scaled to controls: 0 for no effect and ±100 for the full control effect
Target sequence (P15428 whole entry, looked up): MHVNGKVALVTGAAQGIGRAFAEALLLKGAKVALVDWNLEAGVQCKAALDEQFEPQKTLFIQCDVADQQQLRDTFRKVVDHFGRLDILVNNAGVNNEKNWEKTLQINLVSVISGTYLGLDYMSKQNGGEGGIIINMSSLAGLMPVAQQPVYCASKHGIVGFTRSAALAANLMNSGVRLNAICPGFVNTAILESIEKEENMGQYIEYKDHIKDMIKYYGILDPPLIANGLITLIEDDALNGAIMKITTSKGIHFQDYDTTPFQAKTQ
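20 nM HPGD preincubated 15 min at room temperature with compound in 50 mM Tris-HCl pH 8, 0.01% Tween 20. Started with 1 mM NAD+ and 30 uM prostaglandin E2; NADH fluorescence (360/450 nm) read 5 times over 30-s intervals, last minus first.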
* = called active by the depositor; [ ] = remark or other dose. Hits are enriched below; roughly 11% of the tested compounds scored in any of these assays. Unless noted, calls follow the shape of the dose curve; as a rule, active = well fitted curve in the direction sought with a large enough effect; inconclusive = small, poorly fitted or top-dose-only effect, or another doubt; inactive = no such curve, though single readings can be large; an effect the other way counts as inactive or inconclusive.

`Cc1ccc(O)c(-c2cc(C(=O)Nc3ccc(S(=O)(=O)Nc4nc(C)cc(C)n4)cc3)[nH]n2)c1` gave HTT aggregate 18.3%, RGS12 GoLoco inh 9.0%, PNC assembly inh 16.0, ALDH1A1 inh 2.8% and HPGD block 0.891µM*.
CC(C)CO/N=C1/C[C@@H](O)[C@@H](O)[C@@H]2[C@@H]3C(=O)N(Cc4ccccc4)C(=O)[C@H]3CC[C@H]12 was read as HTT ATP protect -7.6%[10 µM] and ALDH1A1 inh 3.0%[13.5 µM].
O=C(Nc1ccc(CN2CCOCC2)cc1)c1ccc(-c2ccc(Cl)cc2Cl)o1 was read as HTT ATP protect -43.6%, HTT aggregate inconclusive, RGS12 GoLoco inh 20.1% and ALDH1A1 inh 10µM*.
For CC(=O)C1=C(C)NC(SCC(=O)c2ccc(-c3ccccc3)cc2)=C(C#N)C1c1cccnc1 (centres undefined) the results were HTT ATP protect -63.1%, HTT aggregate 8.6%, RGS12 GoLoco inh 135.7%, PNC assembly inh 84.1, ALDH1A1 inh -1.2% and HPGD block -4.9%.
`CC(=O)N1CCC2(CC1)CN(c1cccc(-c3ccccc3)c1)C2` gave HTT ATP protect -11.0%, RGS12 GoLoco inh -10.2%, ALDH1A1 inh inconclusive and HPGD block inconclusive.
CCCCC(=O)Nc1ccc(NC(=S)NC(=O)CC)cc1OC was read as HTT ATP protect 7.3%[10 µM], HTT aggregate 15.3%, RGS12 GoLoco inh -1.6%, PNC assembly inh inconclusive, ALDH1A1 inh inconclusive and HPGD block inconclusive.
`CCC(Sc1nnc2c3ccccc3n(CC)c2n1)C(=O)Nc1sc2c(c1C#N)CCCC2` (centres undefined) gave HTT ATP protect -119.9%, HTT aggregate -3.2%, RGS12 GoLoco inh 22.2%, PNC assembly inh 25.2, ALDH1A1 inh 17.8µM* and HPGD block -28.5%.
For COC(=O)c1sc(NC(C)=O)c(C(=O)OC)c1C the results were HTT ATP protect -7.3%, HTT aggregate -3.2%, RGS12 GoLoco inh 5.8%, PNC assembly inh inconclusive, ALDH1A1 inh inconclusive and HPGD block 31.6µM*.
For CN(C)c1ccc(C=C2C(=O)OC(C)(C(C)(C)C)OC2=O)cc1 (centres undefined) the results were HTT ATP protect -8.8%, HTT aggregate 4.7%, RGS12 GoLoco inh 151.8%, PNC assembly inh -7.8, ALDH1A1 inh 0.398µM* and HPGD block 10µM*.
Screening Cc1csc(NC(=O)C2CCN(S(=O)(=O)c3ccc4c(c3)oc(=O)n4C)CC2)n1 returned HTT ATP protect -10.3%, HTT aggregate -14.5%, RGS12 GoLoco inh 1.4%, PNC assembly inh -6.3, ALDH1A1 inh 0.4% and HPGD block -17.8%.
`COc1ccccc1/C=C/C(=O)NCC(=O)N1CCC(N(C)C2CCCC2)CC1` gave HTT ATP protect -46.3%, HTT aggregate 8.9%, RGS12 GoLoco inh -11.4% and ALDH1A1 inh -17.8%.
`COc1ccc(CCN2CCCn3c2nc2c3c(=O)n(Cc3ccccc3F)c(=O)n2C)cc1OC` gave HTT ATP protect 7.0%, HTT aggregate 19.1%, RGS12 GoLoco inh 2.5%, PNC assembly inh 12.1, ALDH1A1 inh 3.55µM* and HPGD block inconclusive.
For CSc1nnc(Cn2c(=O)sc3ccccc32)n1-c1ccccc1 the results were HTT ATP protect -24.2%, HTT aggregate 6.8%, RGS12 GoLoco inh -7.4%, PNC assembly inh -105.7*, ALDH1A1 inh 0.1% and HPGD block -10.7%.
O=C(O)CCCCCNS(=O)(=O)c1cccc2nsnc12 was read as HTT ATP protect -2.7%, HTT aggregate -3.7%, RGS12 GoLoco inh 2.4%, PNC assembly inh 32.9, ALDH1A1 inh 4.1% and HPGD block -3.1%.
CC(C)(C)c1ccc(OCCOc2ccc(C(C)(C)C)cc2NC=O)c(NC=O)c1 was read as HTT ATP protect 0.4%[10 µM], HTT aggregate -14.0%[9.22 µM], RGS12 GoLoco inh 0.5% and ALDH1A1 inh -8.9%.
COc1ccc(Cl)cc1NC(=O)Cn1cccc1 was read as HTT ATP protect -16.1%, HTT aggregate 0.1%, RGS12 GoLoco inh -7.6%, PNC assembly inh 33.6, ALDH1A1 inh 12.6µM* and HPGD block -16.3%.
For COc1ccc(S(=O)(=O)NCCOc2ccccc2)cc1-n1cnnn1 the results were HTT ATP protect -31.8%[10 µM], HTT aggregate -13.4%[9.22 µM], RGS12 GoLoco inh 6.6% and ALDH1A1 inh 8.91µM*.
`CCOC(=O)c1c(-c2ccco2)csc1N` gave HTT ATP protect 5.6%[10 µM], HTT aggregate -0.5%, RGS12 GoLoco inh 41.3%, PNC assembly inh 1.8, ALDH1A1 inh 20µM* and HPGD block -27.9%.
`Cc1cc(C)c(S(=O)(=O)n2ccc(-c3ccc(OCCN(C)c4ccccn4)cc3)n2)c(C)c1` gave HTT ATP protect -8.1%, HTT aggregate 4.1%, RGS12 GoLoco inh 2.8%, PNC assembly inh 82.5, ALDH1A1 inh 5.2% and HPGD block -8.2%.
For N#Cc1cn(Cc2cccc(Cl)c2)c2ccccc12 the results were HTT ATP protect -23.7%, HTT aggregate inconclusive, RGS12 GoLoco inh 6.7%, PNC assembly inh -102.9*, ALDH1A1 inh inconclusive and HPGD block -20.6%.
Cc1cc(C)n2nc(C(=O)N/N=C/c3cccc(Cl)c3)nc2n1 was read as HTT ATP protect 3.4%[10 µM], HTT aggregate -0.6%[9.22 µM] and RGS12 GoLoco inh 9.9%.
Cc1cc(C(=O)OCC(=O)c2cccc([N+](=O)[O-])c2)c2cccc(C)c2n1 was read as HTT ATP protect -0.5%, HTT aggregate 7.1%, RGS12 GoLoco inh -15.7%, PNC assembly inh 101.3, ALDH1A1 inh 22.4µM* and HPGD block -21.0%.
Screening O=C(c1ccco1)N1CCN(C(=O)c2ccc(COc3ccc4c(c3)CCC4)o2)CC1 returned HTT ATP protect -49.1%, HTT aggregate -20.9%, RGS12 GoLoco inh 1.6%, PNC assembly inh -27.3, ALDH1A1 inh 28.2µM* and HPGD block 28.2µM*.
Screening CC(C)(C)c1ccc(C(=O)c2c[nH]c(C(=O)NCc3cccnc3)c2)cc1 returned HTT ATP protect 6.7%[10 µM], HTT aggregate -15.1%, RGS12 GoLoco inh 6.5%, PNC assembly inh 31.6, ALDH1A1 inh -16.4% and HPGD block -18.6%.
C=CCN1C(=O)C2(C(C(=O)c3ccc(C)o3)=C(O)C(=O)N2CCCN2CCOCC2)c2ccccc21 (centres undefined) was read as HTT ATP protect -17.2%[0.074 µM], HTT aggregate -7.7%, PNC assembly inh inconclusive and ALDH1A1 inh 20.6%.
C[C@@]12CC(=O)C3=C(CCCC3=O)N1CCc1ccccc12 was read as HTT ATP protect -46.4%, RGS12 GoLoco inh 2.9%, ALDH1A1 inh -6.4% and HPGD block -1.8%.
Screening CCOC(=O)c1ccc(N2C(=O)CC(N3CCOCC3)C2=O)cc1 (centres undefined) returned HTT ATP protect -2.2%[0.074 µM], HTT aggregate 15.9%, RGS12 GoLoco inh -10.8%, PNC assembly inh 36.6, ALDH1A1 inh 25.1µM* and HPGD block -3.5%.
`COc1ccc(-n2c(=S)[nH]c3cc(C(=O)NCc4ccco4)ccc3c2=O)c(OC)c1` gave HTT ATP protect -13.4%, HTT aggregate 2.2%, RGS12 GoLoco inh 6.0%, PNC assembly inh inconclusive, ALDH1A1 inh 0.316µM* and HPGD block -29.8%.
For c1nc(N2CCNCC2)c2cc(-c3ccc4c(c3)OCO4)ccc2n1 the results were HTT ATP protect 0.3%, RGS12 GoLoco inh 6.4%, ALDH1A1 inh -9.7% and HPGD block -20.1%.
